# Measured values as given in PubChem BioAssay AID1259415 (National Center for Advancing Translational Sciences (NCATS), 2018).
# The campaign covered roughly 410,000 compounds. About 18,000 (4.4%) were called active. About 7% were inconclusive and are not listed. The sample holds actives, similar compounds and a random draw of the others, so the mix is not that of the screen. Cut-off read from the data, not from the text of the source: active = activity change below about -60%; inconclusive = no clear call, values can overlap the other calls; inactive = above about -39%.
# Assay: qHTS Assay for inhibitors of the human cytomegalovirus (HCMV)
# Conditions: HFF cells, HCMV-luciferase reporter, 72 h; at 57.5 µM; hits give low values
# Outline: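 Two compound doses tested in HFFs infected with HCMV-luciferase, MOI 1 PFU/cell, 72 h at 37C. Lysate luminescence read with OneGlo; data normalized against buffer-only and 10uM Salinomycin inhibitor controls.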
# % is set by controls: 0 for no effect and ±100 for the full control effect.
row,Compound,"activity change, negative = inhibition"
1,Cc1cc(F)ccc1NC1(c2ccccc2)C(=O)c2ccccc2C1=O,6.52% (inactive)
2,CC(C)(C)OC(=O)C[C@@H]1C/C=C\C[C@@H](CC(=O)N[C@H](CO)Cc2ccccc2)C(=O)NC[C@@H](c2ccccc2)OC1=O,-6.88% (inactive)
3,CCNS(=O)(=O)c1ccc(CCC(=O)N2CCN(c3cc(Cl)ccc3C)CC2)cc1,-68.5% (active)
4,C[C@@H]1CN([C@@H](C)CO)C(=O)c2cc(NC(=O)C3CC3)ccc2O[C@H]1CN(C)C,34.3% (inactive)
5,CC(NC(=O)COc1cccnc1[N+](=O)[O-])c1ccc(Cl)cc1Cl (stereo unspecified),-23.4% (inactive)
6,CC(=O)Nc1ccc(NC(=O)CCCNC(=O)c2ccc(Cl)cc2)cc1,-21.3% (inactive)
7,C/C(=N\NC(=O)c1ccccc1F)c1ccccn1,-113% (active)
8,CCc1cc2c(cc3c(=O)n(CC(=O)NCc4cccc(Cl)c4)nc(CC)n32)s1,34.4% (inactive)
9,Cc1cc2c(cc3c(SCc4cccc(Cl)c4)nnc(C)n32)o1,4.43% (inactive)
10,CC(C)NS(=O)(=O)c1ccc(OCC(=O)Nc2ccc3c(c2)OCCO3)cc1,-82.2% (active)
11,Cc1ccc(NC(=O)c2ccc(Cl)nc2)cc1S(=O)(=O)N1CCOCC1,-8.05% (inactive)
12,CCNS(=O)(=O)c1cc(-c2nnc(Nc3cccc(C(F)(F)F)c3)c3ccccc23)ccc1C,34.1% (inactive)
13,O=C(NC1CC(=O)N(c2ccc(F)cc2)C1)C1CCCCC1 (stereo unspecified),31.9% (inactive)
14,COc1ccc(-c2cc(-c3ccc(F)cc3)nc3c2COc2ccccc2-3)cc1,-6.64% (inactive)
15,COc1ccc(CNC(=O)c2ccc3c(O)c(S(=O)(=O)c4ccccc4)c(=O)[nH]c3c2)cc1,6.38% (inactive)
16,CC(=NCc1ccc2c(c1)OCO2)C1=C(O)c2ccccc2C1=O,14.5% (inactive)
17,CC(C)NC(=O)C1CCC(Cn2c(=O)c3sccc3n(Cc3ccc(F)cc3)c2=O)CC1 (stereo unspecified),23.5% (inactive)
18,O=C(CCCN1C(=O)/C(=C\c2ccccc2)SC1=S)Nc1ccccc1O,-94.8% (active)
19,C/C(=N\Nc1ccc([N+](=O)[O-])cc1)c1ccc(-n2nncc2C(C)(C)C)cc1,-14.8% (inactive)
20,CCOC(=O)c1c(C)[nH]c(C)c1C(=O)COC(=O)/C=C/c1cccc([N+](=O)[O-])c1,-7.36% (inactive)
21,O=C(NN1C(=O)C2C3C=CC(O3)C2C1=O)c1ccncc1 (stereo unspecified),-8.47% (inactive)
22,Cc1cc(=O)oc2cc(OCC3CC(c4ccccc4Cl)=NO3)ccc12 (stereo unspecified),-90.9% (active)
23,CCCCCn1c(=O)[nH]c2cc(C(=O)Nc3cc(C)cc(C)c3)ccc2c1=O,-0.639% (inactive)
24,CC/C(C)=N/Nc1nc2sc3c(c2c(=O)[nH]1)CC(C)(C)OC3,-10.6% (inactive)
25,CCN(C(=O)COC(=O)Cc1c(F)cccc1Cl)c1c(N)n(Cc2ccccc2)c(=O)[nH]c1=O,2.58% (inactive)
26,COc1ccc(NC(=O)CSc2nc3ccccc3n2CC(=O)N2CCCCC2C)cc1 (stereo unspecified),-20.6% (inactive)
